Bioassay records deposited in PubChem by National Center for Advancing Translational Sciences (NCATS).
BAZ2B block – inhibitors of human BAZ2B bromodomain; Potency, µM (highest dose often 114 µM), inactives show top-dose activity change, negative = inhibition, hits mostly inhibitors; 4.4% of 360,000 active; AlphaScreen BAZ2B-H3K14Ac peptide displacement; note: potency is the fitted concentration of half-maximal effect; % is set by controls: 0 for no effect and ±100 for the full control effect; nearly all actives have a fitted effect of over 60% in size
Target sequence (Q9UIF8 whole entry, looked up): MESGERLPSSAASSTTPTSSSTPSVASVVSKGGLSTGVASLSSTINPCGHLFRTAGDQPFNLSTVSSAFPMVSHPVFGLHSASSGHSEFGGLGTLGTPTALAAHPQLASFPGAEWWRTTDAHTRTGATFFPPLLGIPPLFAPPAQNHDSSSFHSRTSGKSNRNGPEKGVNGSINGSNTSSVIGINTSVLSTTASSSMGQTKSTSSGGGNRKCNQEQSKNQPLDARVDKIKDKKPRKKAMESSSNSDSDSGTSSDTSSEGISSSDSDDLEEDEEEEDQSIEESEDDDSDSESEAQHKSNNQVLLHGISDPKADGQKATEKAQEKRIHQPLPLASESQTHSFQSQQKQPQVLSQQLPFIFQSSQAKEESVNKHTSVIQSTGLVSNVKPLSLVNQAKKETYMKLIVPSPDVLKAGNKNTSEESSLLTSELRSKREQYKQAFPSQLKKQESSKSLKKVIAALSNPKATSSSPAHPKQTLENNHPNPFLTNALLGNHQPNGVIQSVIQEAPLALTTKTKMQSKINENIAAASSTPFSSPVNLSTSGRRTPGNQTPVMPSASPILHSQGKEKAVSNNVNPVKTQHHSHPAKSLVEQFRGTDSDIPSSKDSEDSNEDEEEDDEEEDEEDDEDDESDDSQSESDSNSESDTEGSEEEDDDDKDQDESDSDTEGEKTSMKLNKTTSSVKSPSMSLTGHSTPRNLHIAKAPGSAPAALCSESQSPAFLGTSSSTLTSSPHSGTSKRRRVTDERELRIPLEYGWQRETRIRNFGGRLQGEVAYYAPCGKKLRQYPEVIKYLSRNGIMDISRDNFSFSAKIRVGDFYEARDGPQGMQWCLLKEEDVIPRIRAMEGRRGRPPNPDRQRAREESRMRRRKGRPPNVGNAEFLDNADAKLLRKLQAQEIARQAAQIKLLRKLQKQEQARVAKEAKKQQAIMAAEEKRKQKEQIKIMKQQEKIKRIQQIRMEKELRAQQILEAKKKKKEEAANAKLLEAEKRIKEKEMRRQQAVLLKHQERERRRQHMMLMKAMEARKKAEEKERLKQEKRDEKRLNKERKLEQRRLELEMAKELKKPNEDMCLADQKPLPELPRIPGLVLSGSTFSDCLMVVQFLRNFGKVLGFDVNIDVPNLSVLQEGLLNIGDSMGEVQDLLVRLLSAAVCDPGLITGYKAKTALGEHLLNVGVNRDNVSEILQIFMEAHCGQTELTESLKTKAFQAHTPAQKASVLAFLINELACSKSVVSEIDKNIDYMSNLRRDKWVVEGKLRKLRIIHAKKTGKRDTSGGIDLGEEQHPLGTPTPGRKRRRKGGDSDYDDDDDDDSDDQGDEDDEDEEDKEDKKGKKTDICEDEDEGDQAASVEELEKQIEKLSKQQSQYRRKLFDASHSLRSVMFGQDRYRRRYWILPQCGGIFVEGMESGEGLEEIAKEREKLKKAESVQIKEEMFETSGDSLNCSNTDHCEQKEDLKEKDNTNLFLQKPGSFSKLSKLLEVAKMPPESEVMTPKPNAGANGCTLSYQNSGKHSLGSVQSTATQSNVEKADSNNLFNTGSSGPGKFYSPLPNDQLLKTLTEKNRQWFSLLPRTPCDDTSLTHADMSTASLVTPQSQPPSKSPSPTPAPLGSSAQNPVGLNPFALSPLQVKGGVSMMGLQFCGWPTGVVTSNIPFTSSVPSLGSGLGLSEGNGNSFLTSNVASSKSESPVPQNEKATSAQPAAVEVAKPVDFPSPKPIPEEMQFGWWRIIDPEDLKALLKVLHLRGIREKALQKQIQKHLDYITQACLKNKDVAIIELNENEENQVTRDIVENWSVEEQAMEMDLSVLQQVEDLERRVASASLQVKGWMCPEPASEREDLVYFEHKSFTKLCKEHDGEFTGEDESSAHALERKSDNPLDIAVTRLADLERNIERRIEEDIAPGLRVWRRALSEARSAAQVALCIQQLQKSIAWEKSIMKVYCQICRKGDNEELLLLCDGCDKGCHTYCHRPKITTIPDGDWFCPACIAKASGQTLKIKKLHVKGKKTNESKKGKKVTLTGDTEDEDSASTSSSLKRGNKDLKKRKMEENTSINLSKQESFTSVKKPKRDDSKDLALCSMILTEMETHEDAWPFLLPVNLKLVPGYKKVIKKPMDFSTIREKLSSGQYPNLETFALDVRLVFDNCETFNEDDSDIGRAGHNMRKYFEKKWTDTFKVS
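BAZ2B 50 nM plus b-H3(5-23)K14Ac 50 nM, PBS pH 7.4/0.01% Tween-20, 30 min RT; compound added (max 110 uM), 30 min RT; streptavidin donor/Ni-chelate acceptor beads 10 ug/mL final, 20 min dark; AlphaScreen read.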
JMJD2A Tudor – inhibitors of human JMJD2A Tudor domain. AID 504339. AlphaScreen JMJD2A-Tudor / H3K4me3 peptide binding. O75164. 4.4% of 390,000 active. Potency, µM (doses to about 114 µM), for the others: at the highest dose activity change, negative = inhibition, usual class: inhibitors; note: potency is the fitted concentration of half-maximal effect; % is set by controls: 0 for no effect and ±100 for the full control effect; nearly all actives have a fitted effect of over 50% in size
HP1b chromo inh – inhibitors of HP1-beta chromodomain binding to methylated histone tails. P83916. AlphaScreen HP1-beta / biotin-H3K9me3 peptide binding. Potency, µM (series often up to 114 µM), for the others: at the highest dose activity change, negative = inhibition, hits mostly inhibitors. 0.56% of 390,000 active. AID 540317; note: potency is the fitted concentration of half-maximal effect; nearly all actives have a fitted effect of over 70% in size
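HP1-beta protein (50 nM final) preincubated 30 min at room temperature with biotinylated H3(1-18)K9me3 peptide (50 nM) in PBS pH 7.4, 0.01% Tween-20, then compound added for 30 min. AlphaScreen streptavidin donor/nickel chelate acceptor beads (10 ug/mL final), 30 min dark, luminescence read.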
GCN5L2 inh – GCN5L2 (KAT2A) acetyltransferase inhibition; GCN5L2 HAT assay, ThioGlo1 CoA-SH fluorescence; Q92830; 0.21% of 390,000 active; Potency, µM (highest dose often 58.9 µM), for inactives: at the top dose activity change, negative = inhibition, hits mostly inhibitors; note: potency is the fitted concentration of half-maximal effect; % is set by controls: 0 for no effect and ±100 for the full control effect
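Free CoA generated was detected with ThioGlo1 (50uM) fluorescence at Ex340nm/Em540nm, read immediately and after 20 min at room temperature. Enzyme, 20 nM in HEPES pH 7.5 buffer, saw compounds 15 min before adding 75uM H3(1-25) peptide and 70uM acetyl-CoA.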
PI5P4K alpha inh – blocks human PI5P4K alpha kinase activity | max response, % | PI5P4Kalpha enzyme, ADP-Glo luminescence, 60 min; active compounds read low | P48426 | 1.2% of 330,000 active; active = max response of -50% or lower; inconclusive = between -30% and -50%; inactive = -30% or higher; note: value at the top dose of about 77 µM; % is set by controls: 0 for no effect and ±100 for the full control effect
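ADP-Glo luminescence end-point after a 60 min room-temperature kinase reaction. PI5P4Kalpha and substrate in HEPES pH 7.4 buffer with EGTA, 0.1% CHAPS and 5% DMSO; ATP at 5 microM final.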
PLK1 PBD inh – inhibitors of human PLK1 polo-box domain binding; P53350; Plk1 PBD binding of FITC phosphopeptide, fluorescence polarization; Potency, µM, inactives show max response, negative = inhibition, usual class: inhibitors; 2.8% of 360,000 active; AID 720504; note: potency is the fitted concentration of half-maximal effect; series mostly up to about 57 µM; % is set by controls: 0 for no effect and ±100 for the full control effect; nearly all actives have a fitted effect of over 65% in size
Starred values were filed as active, the others as inactive; ? = inconclusive; · = not tested or not shown; [ ] = dose if it differs, or a comment. An excerpt weighted towards active compounds, which were near 7% of everything screened. Unless noted, calls come from the whole dose curve; as a rule, active = well fitted curve in the direction sought with a large enough effect; inconclusive = small, poorly fitted or top-dose-only effect, or another doubt; inactive = no such curve, though single readings can be large; an effect the other way counts as inactive or inconclusive.

SMILES	BAZ2B block	JMJD2A Tudor	HP1b chromo inh	GCN5L2 inh	PI5P4K alpha inh	PLK1 PBD inh
C1CNCCOCCNCCN1	44.7µM*	-24.5%	49.6%	-0.2%	-1.7	0.0%
CCCCCCCCNCCS(=O)(=O)NCc1ccccc1	·	2.9%	72.0%	·	19.0	-4.2%
COc1ccc(-c2cc(CCC(=O)N3CCN(c4cc(C)ccc4C)CC3)on2)cc1	·	-25.9%	22.9%	-7.9%	17.7	1.1%
O=C(Nc1ccc(Cl)cc1C(=O)O)c1ccc2c(c1)C(=O)N(Cc1ccco1)C2=O	50.1µM*	56.2µM*	-8.9%	-4.4%	-74.6*	26.7µM*
CC1C(=O)N(Cc2cn(CCC3OCCO3)nn2)CCS(=O)(=O)N1Cc1ccc(-c2ccncc2)cc1 (stereo not drawn)	·	·	·	·	-8.4	0.5%
O=C1/C(=C/c2ccc([N+](=O)[O-])cc2)C=C(c2ccccc2)N1c1ccccc1	-26.3%	-25.6%	-4.9%	-0.4%	·	-21.5%
CCOC(=O)c1cc(-c2ccc(N)cc2)sc1N	31.6µM*	44.7µM*	-50.7%	-28.8%	·	-19.8%
O=C(O)c1ccc(/C=N/NC(=O)c2ccc(CN3c4cccc5cccc(c45)S3(=O)=O)cc2)cc1	50.1µM*	?	-6.2%	-29.3%	-54.0*	33.6µM*
COC(=O)CC1Oc2ccc(C)cc2-n2cc(-c3ccc(C)cc3)nc21 (stereo not drawn)	50.1µM*	-28.7%	7.0%	-3.4%	·	·
O=C(O)c1ccc(N2CC3CC(C2)c2cccc(=O)n2C3)c(NC(=S)Nc2ccc(Cl)cc2Cl)c1 (stereo not drawn)	0.7%	-29.7%	?	-17.0%	-17.0	11.9µM*
CCOc1ccccc1/C=C/c1onc(C)c1S(=O)(=O)N1CCC(C(=O)N2CCCCC2)CC1	2.0%	-13.1%	40.6%	-2.9%	·	·
O=[N+]([O-])c1cccc(N/N=C/c2cccc(O)c2O)c1	?	-30.2%	-16.4%	-2.6%	?	-19.5%
O=S(=O)(NCC1CN(S(=O)(=O)c2c(F)cccc2F)C1)c1ccc2c(c1)OCCO2	9.5%	-14.3%	15.4%	-4.1%	·	·
Cc1cccc(OCC(=O)NCC(=O)N/N=C/c2cc(Br)cc(Br)c2O)c1	6.2%	-27.7%	3.2%[57 µM]	-16.4%	-21.3	-5.2%
Cn1cccc1Cc1nnc(SCC(=O)Nc2cccc(F)c2)n1CCc1ccccc1	50.1µM*	-32.4%	-11.0%	-4.0%	3.9	-6.4%
COc1ccccc1N1CCN(C(=O)COc2ccc(C)cc2Br)CC1	-32.1%	-16.1%	15.1%	3.2%	-0.8	-2.3%
C[C@@H]1CN([C@H](C)CO)C(=O)CCCn2nncc2CO[C@@H]1CN(C)S(=O)(=O)c1ccc(Cl)cc1	·	·	·	·	-6.5	-6.8%
CC1(C)CC(=O)c2cc(NC(=O)c3ccccc3)c(=O)oc2C1	-1.1%	79.4µM*	6.4%	-14.7%	3.8	26.7µM*
COc1ccc(-c2cc(CNS(=O)(=O)c3ccc(NC(C)=O)cc3)on2)cc1	-24.4%	2.0%	14.7%	-4.0%	-0.1	7.5%
Cc1sc(NC(=O)/C=C/C(=O)O)c(C(N)=O)c1-c1ccc(C(C)(C)C)cc1	-26.2%	-31.6%	-27.6%	-10.2%	?	26.7µM*
CNC(=O)C1CC(=O)N(c2ccc(OCC(=O)Nc3ccc(F)cc3)cc2)C1 (stereo not drawn)	·	-27.7%	-18.9%[57 µM]	·	?	26.7µM*
CN(C)c1ccc(NS(=O)(=O)c2cccc(Cl)c2)cc1	44.7µM*	31.6µM*	?	-7.0%	7.5	-16.1%
CCOC(=O)c1cc(-c2ccccc2)sc1NC(=O)c1ccc(OC)c(OC)c1	8.8%	?	?	32.8%	?	4.74µM*
C=CCN(C(=O)CCc1ccccc1OC)c1nc(-c2ccc(S(C)(=O)=O)cc2)cs1	-24.3%	-12.1%	4.3%	-11.7%	-4.2	-17.4%
NC(=O)c1cc([N+](=O)[O-])ccc1NCCN1C(=O)c2ccc(C(=O)O)cc2C1=O	-35.2%	-14.0%	19.7%	-1.1%	-87.1*	-4.4%
SMILES	BAZ2B block	JMJD2A Tudor	HP1b chromo inh	GCN5L2 inh	PI5P4K alpha inh	PLK1 PBD inh
C#CCOC(=O)CCCNc1ccc([N+](=O)[O-])cc1[N+](=O)[O-]	50.1µM*	56.2µM*	-22.2%	-12.0%	·	-2.7%
CC1(C)CC2(C)OC2C2(C1)N=NC(=Nc1ccccc1)O2 (stereo not drawn)	·	·	·	·	-1.8	-22.2%
COc1ccccc1Nc1cc(C)nc2c(C)ccc([N+](=O)[O-])c12	11.2µM*	10µM*	15.8µM*	-5.8%	24.9	1.2%
CCc1cccc(OCCCCNCCO)c1	56.2µM*	-23.7%[11.4 µM]	11.2%	-5.5%	4.7	26.7µM*
CC1CCc2nn(CC(=O)NCc3ccc(F)cc3)cc2C1 (stereo not drawn)	9.3%	-2.1%	59.1%	2.2%	3.4	?
CCOC(=O)c1ccc(N/N=C/c2cc(Br)cc([N+](=O)[O-])c2O)cc1	?	10µM*	?	11.1%	-10.7	?
CC(=O)c1ccc(N2CCN(CC(=O)N(CC(C)C)c3c(N)n(CC(C)C)c(=O)[nH]c3=O)CC2)cc1	-36.6%	-24.1%	50.1%	-7.4%	1.6	5.7%
CCOC(=O)c1c(C)oc2c1c1c(c3ccccc32)OCN(Cc2ccccn2)C1	44.7µM*	?	-8.0%	-10.5%	-8.3	?
Cc1ccc(C(=O)N/C(=C\c2ccc(Br)cc2)c2nc(=S)[nH][nH]2)cc1	?	44.7µM*	-18.4%	-9.2%	·	-4.4%
O=C(O)c1cc(N=Cc2c(O)c3ccccc3oc2=O)ccc1O	-19.7%	-22.1%	11.8%	0.7%	-65.3*	?
CC1=C(C)/C(=N\OS(=O)(=O)c2ccccc2)C=CC1=O	39.8µM*	56.2µM*	?	?	-0.1	?
CCOc1ccc(-c2nc(S(=O)(=O)c3ccccc3)c(N3CCC(C(N)=O)CC3)o2)cc1	?	70.8µM*	?	-1.8%	-29.3	-11.4%
O=C(COc1cccc2cccnc12)N/N=C/c1cccn1-c1ccc(F)cc1	28.2µM*	20µM*	?	0.3%	-3.9	-8.5%
CCOc1cc(C(=O)Nc2cccc(-c3nc4ccccc4o3)c2)cc(OCC)c1OCC	1.4%	9.0%	43.9%	-2.1%	·	·
Cc1ccc(-c2nc(SCC(=O)NCc3ccco3)c3c(=O)n(C)c(=O)n(C)c3n2)cc1	4.0%	-1.3%	25.7%[57 µM]	-8.0%	·	·
COc1cc(CN2CCN(Cc3ccc(C)cc3)C(CCO)C2)cc(OC)c1O (stereo not drawn)	-15.2%	-25.1%	10.2%	-0.1%	-8.1	-22.1%
Cc1ncc([N+](=O)[O-])n1CCOC(=O)NC(NCc1cccnc1)C(Cl)(Cl)Cl (stereo not drawn)	-1.1%	-27.5%	15.9%	-2.7%	-15.0	26.7µM*
CN(C(=O)COC(=O)c1ccc(=O)n(Cc2ccccc2)n1)c1ccccc1	-11.2%	?	7.2%	-3.2%	?	16.8µM*
FC(F)(F)c1n[nH]c(=S)n1/N=C/c1ccco1	-7.9%	?	27.7%	24.1%	4.5	-7.6%
